GI50 data for 11 substances are collected here from ChEMBL document CHEMBL1201862, “PubChem BioAssay data set” (2004).

The whole screen tested about 55,000 sequences, of which about 3,800 (6.9%) were called active. Cut-off read from the data, not from the text of the source: active = GI50 up to about 1.1 µM and inactive = higher. A selection follows. Potency and affinity values are given separately.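 Exposure lasted 48 hours, with cells grown in 96-well plates and compounds tested at five concentrations. GI50 is the concentration that inhibits growth by half.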

The subject of this assay is CAKI-1. Put plainly: NCI tumour cell line growth inhibition, 48 h.
In turn, “[Bis(aminomethyl)pentamethylenesilane]dichloropaltinum(II), CHEMBL2146202” showed a GI50 of 2.26 µM.

Regarding “[Bis(aminomethyl)tetramethylenesilane]tetrachloropaltinum(IV), CHEMBL2146189”, the GI50 amounted to 5.92 µM. The substance “[Bis(aminomethyl)diethylsilane]tetrachloroplatinum(IV), CHEMBL2146203” came in with a GI50 of 4.06 µM. For “[Bis(aminomethyl)ethylmethylsilane]tetrachloroplatinum(IV), CHEMBL2146192” the value was 1.19 µM. In turn, CISPLATIN, CHEMBL11359 yielded a GI50 of 1.99 µM. “[Bis(aminomethyl)dimethylsilane]tetrachloroplatinum(IV), CHEMBL2146190” returned a GI50 of 4.05 µM. For “[Bis(aminomethyl)dimethylsilane]dichloroplatinum (II), CHEMBL2146201” the value was 12 µM.

The substance “[Bis(aminomethyl)pentamethylenesilane]tetrachloropaltinum(IV), CHEMBL2146204” yielded a GI50 of 2.14 µM. The result for “mu-(1,7-nanodiamine-N,N')bis-(cis-aminedichloroplatimum (II)), CHEMBL2146215” reads 50.6 µM. Substance “[Bis(aminomethyl)tetramethylenesilane]dichloropaltinum(II), CHEMBL2146205” showed a GI50 of 13.6 µM.

As for “cis-Bis[[(trimethylsilyl)methyl]amino]tetrachloroplatinum(IV), CHEMBL2146191”, the GI50 is 11.9 µM.
